Reference: PubChem BioAssay (NCI)
This is part of a sample that, as a whole, favours compounds with a hit. Of some 83,000 tested, about 20% had one in any assay.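 Interpretation: 100, growth as untreated; towards 0, rising growth inhibition; 0, no net growth; 0 to -100, cell death. Compounds scoring below 10 were considered active.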 Values without a mark were called inactive. Activity calls are given as the source filed them.

Key:
Experiment in all cases: NCI-60 one-dose screen, 48 h (100 = growth as untreated, 0 = no growth, -100 = all killed)
Conditions in all cases: 10 µM unless noted
SK-MEL-2 melanoma = test system: SK-MEL-2 melanoma
EKVX NSCLC = test system: EKVX NSCLC
SN12C renal = test system: SN12C renal
UO-31 renal = test system: UO-31 renal
TK-10 renal = test system: TK-10 renal
ACHN renal = test system: ACHN renal
CAKI-1 renal = test system: CAKI-1 renal
A498 renal = test system: A498 renal
CCRF-CEM leukemia = test system: CCRF-CEM leukemia
MOLT-4 leukemia = test system: MOLT-4 leukemia
SR leukemia = test system: SR leukemia
RPMI-8226 leukemia = test system: RPMI-8226 leukemia
OVCAR-8 ovarian = test system: OVCAR-8 ovarian
OVCAR-5 ovarian = test system: OVCAR-5 ovarian
OVCAR-4 ovarian = test system: OVCAR-4 ovarian
SK-OV-3 ovarian = test system: SK-OV-3 ovarian
IGROV1 ovarian = test system: IGROV1 ovarian
OVCAR-3 ovarian = test system: OVCAR-3 ovarian
HS 578T breast = test system: HS 578T breast
NCI/ADR-RES ovarian = test system: NCI/ADR-RES ovarian

Compound | growth (SK-MEL-2 melanoma) | growth (EKVX NSCLC) | growth (SN12C renal) | growth (UO-31 renal) | growth (TK-10 renal) | growth (ACHN renal) | growth (CAKI-1 renal) | growth (A498 renal) | growth (CCRF-CEM leukemia) | growth (MOLT-4 leukemia) | growth (SR leukemia) | growth (RPMI-8226 leukemia) | growth (OVCAR-8 ovarian) | growth (OVCAR-5 ovarian) | growth (OVCAR-4 ovarian) | growth (SK-OV-3 ovarian) | growth (IGROV1 ovarian) | growth (OVCAR-3 ovarian) | growth (HS 578T breast) | growth (NCI/ADR-RES ovarian)
COC(c1ccc2c(c1)OCO2)C(C)Br (stereo not given) | 101% | 90.3% | 100% | 91.8% | 85.8% | 102% | 83.7% | 95.6% | 93.3% | 91.6% | 88.6% | 93.5% | 101% | 101% | 100% | 83.1% | 91.4% | 110% | 91.2% | 106%
O=c1cc(C(F)(F)F)[nH]c(=S)[nH]1 | 111% | 95% | 95% | 87.3% | 97.7% | 108% | 88% | 139% | 119% | 105% | 91.7% | 111% | 105% | 102% | 107% | 99.9% | 105% | 120% | – | 109%
Oc1cccc(CNC2CCCCC2)c1 | 115% | 115% | 106% | 86.6% | 105% | 107% | 106% | 136% | 107% | 106% | 102% | 104% | 110% | 108% | 126% | 109% | – | 119% | – | 110%
C=C(c1ccc(N(C)C)cc1)c1ccc(N(C)C)cc1 | -8.02% (active) | 6.55% (active) | 1.84% (active) | 28.8% | 58.2% | 36.1% | 22.2% | 78.8% | -14.1% (active) | 5.78% (active) | 11.8% | 7.06% (active) | -5.66% (active) | 16% | 48.9% | 27.4% | 25.4% | -33% (active) | – | -35.5% (active)
CC(=O)C1C(=O)C(=O)N(c2ccc(Cl)c(Cl)c2)C1=O (stereo not given) | 111% | 92.1% | 97.4% | 95.2% | 107% | 97.8% | 93.4% | 118% | 115% | 91.5% | 91.2% | 107% | 101% | 104% | 88.5% | 106% | – | 107% | 103% | 97%
CCN(CC)c1ccc2nc3ccc(N=Nc4ccc(N(C)C)cc4)cc3[n+](-c3ccccc3)c2c1 | -37.1% (active) | -75.2% (active) | -49.5% (active) | -55.1% (active) | 5.74% (active) | -79.4% (active) | -27.8% (active) | -25.1% (active) | -21% (active) | -20.1% (active) | -18.3% (active) | -23.6% (active) | 5.08% (active) | -58.2% (active) | -100% (active) | -8.27% (active) | 14.5% | -30.6% (active) | – | 0.224% (active)
CSc1cnc2ccccc2n1 | 86% | 103% | 94.4% | 78.4% | 94.1% | 107% | 97% | 105% | 113% | 107% | 95.4% | 109% | 95.5% | 101% | 115% | 97.2% | 104% | 107% | 98.8% | 103%
C/C(O)=C(/C=N\C(=S)Nc1ccc(S(=O)(=O)Nc2nccs2)cc1)C(=O)Nc1ccccc1C | 115% | 101% | 87.5% | 93.2% | 111% | 99.9% | 91.9% | 60.5% | 87.4% | 83.7% | 79.1% | 86.3% | 87.7% | 103% | 98.7% | 100% | 106% | 97% | 84.1% | 105%
C/C(Cc1ccccc1)=N\O | 104% | 116% | 107% | 102% | 103% | 106% | 115% | 103% | -29.9% (active) | 5.17% (active) | 101% | 83.3% | 107% | 107% | 117% | 128% | – | 105% | – | 107%
O=C(Nc1ccc([N+](=O)[O-])cc1)C(=O)Nc1ccc([N+](=O)[O-])cc1 | 97% | 103% | 102% | 89.1% | 98.5% | 107% | 98.1% | 100% | 101% | 101% | 101% | 105% | 86.4% | 102% | 121% | 93.5% | 105% | 103% | 95% | 105%
O=C(OCC1CCCO1)c1ccc([N+](=O)[O-])cc1 (stereo not given) | 103% | 106% | 95.3% | 86.9% | 99.4% | 104% | 106% | 82.2% | 94.2% | 101% | 116% | 103% | 99.2% | 109% | 117% | 97.9% | – | 111% | 96.7% | 103%
O=[n+]1ccn([O-])c2ccccc21 | 120% | 104% | 97.4% | 88.6% | 98.3% | 104% | 96.2% | 81% | 17.7% | 102% | 78.3% | 78.9% | 121% | 93.1% | 106% | 109% | – | 101% | 89.4% | 103%
O=C(Nc1cccc(Cl)c1)c1ccc(Cl)cc1Cl | 95.6% | 84.3% | 92.9% | 82.7% | 90.1% | 99.7% | 92.2% | 87.8% | 89.6% | 87.9% | 81.4% | 84.5% | 97.4% | 95.8% | 107% | 95% | 107% | 98% | 92.7% | 103%
O=[N+]([O-])c1ccc2[nH]c(=S)n(/C=C(/c3ccc(Cl)cc3Cl)S(=O)(=O)Cc3ccc(Cl)cc3Cl)c2c1 | 102% | 92.9% | 94.6% | 97.2% | 101% | 98.1% | 97.4% | 103% | 103% | 98.3% | 83.1% | 98.7% | 93.7% | 108% | 95.9% | 99.1% | 104% | 117% | 106% | 100%
CCCCN(C=S)CCCC | 91.8% | 103% | 97.5% | 93.5% | 98.4% | 95.7% | 95.2% | 91.4% | 95.7% | 91.4% | 91.9% | 101% | 95% | 102% | 112% | 88.6% | 107% | 108% | 97.1% | 107%
COc1cc(CC#N)c([N+](=O)[O-])cc1OC | 109% | 111% | 104% | 96% | 101% | 109% | 102% | 107% | 103% | 94.6% | 91.2% | 109% | 98.2% | 111% | 128% | 111% | 95.6% | 109% | 117% | 105%
O=C(c1ccccc1O)N1CCCC1 | 92.9% | 97.5% | 102% | 91.9% | 96.5% | 94.4% | 94.8% | 91.9% | 100% | 98.6% | 99.5% | 94.8% | 99.3% | 98.9% | 109% | 95.8% | 103% | 110% | 111% | 101%
